Pf growth 48h: Primary qHTS for delayed death inhibitors of the malarial parasite plastid, 48 hour incubation; P. falciparum luciferase growth in erythrocytes, 48 h; Potency, µM (doses to about 28.7 µM), hits mostly inhibitors; AID 504832, 2011; actives 5.9% (n = 310,000)
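Cell-based growth assay: transgenic P. falciparum expressing firefly luciferase, cultured in red cells within RPMI 1640 containing 0.5% w/v Albumax, 24 mM bicarbonate and gentamycin. A drop in luciferase activity indicates inhibition.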
Pf growth 96h: Primary qHTS for delayed death inhibitors of the malarial parasite plastid, 96 hour incubation; P. falciparum luciferase reporter growth, 96 h; Potency, µM (highest dose often 28.7 µM), usual class: inhibitors; actives 6.9% (n = 320,000)
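Two parasite generations (96 h, 37 C, 5% CO2) of compound exposure in infected erythrocytes (0.05% parasitemia, 2% hematocrit). Luciferase-reporter P. falciparum; decreased luminescence indicates inhibited growth, aimed at apicoplast-acting delayed death.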
AMA1-RON2 inh: qHTS for Inhibitors of AMA1-RON; Towards Development of Antimalarial Drug Lead: Primary Screen. Potency, µM (series often up to 58.2 µM), actives largely listed as inhibitors. AlphaScreen AMA1-biotinylated RON2 peptide binding. Plasmodium falciparum AMA1 (3D7) - RON2 peptide interaction. actives 0.2% (n = 360,000); also: nearly all actives have a fitted effect of over 45% in size
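AMA1 (3D7) with his tag at 25 nM final met compounds first, then biotinylated RON2 peptide at 25 nM; detection used donor plus acceptor beads, 10 µg/mL apiece, read by AlphaScreen after 30 min at room temperature.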
HCV inhibitor: qHTS Assay for Inhibitors of Hepatitis C Virus (HCV); Potency, µM (doses to about 41.8 µM), hits mostly inhibitors; actives 3.4% (n = 340,000); Huh7.5.1 HCVcc-Cre infection, luciferase reporter, 44 h; AID 651820, 2012
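A cell-based infection assay in which seeded cells (1,000 per well) receive test compound after 4 h, are inoculated with HCVcc-Cre at approximately 0.5 moi, and are incubated 44 h before luminescence detection.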
SARS PLpro yeast: qHTS of Yeast-based Assay for SARS-CoV PLP; S. cerevisiae expressing SARS-CoV PLpro, growth rescue; Potency, µM (titrated, usually from 32.9 µM), actives largely listed as activators; actives 0.19% (n = 330,000); AID 485353, 2010; calls by dose curve; also: nearly all actives have a fitted effect of over 55% in size
NS1 function inh: qHTS Assay for Inhibitors of Influenza NS1 Protein Function; Potency, µM (highest dose often 46.1 µM); actives 0.4% (n = 270,000); calls by dose curve; also: actives are rising curves; nearly all actives have a fitted effect of over 50% in size
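A cell-based growth assay was used: compounds that relieve NS1-induced slow growth of budding yeast raise OD600. Assay medium was yeast nitrogen base with ammonium sulphate and -URA supplement, pH 6.0, with 2% galactose.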
Numbers stand for hits; i = inactive; ? = inconclusive; nt = no result given; [ ] = remark or other dose. An excerpt weighted towards active compounds, which were near 12% of everything screened. Unless noted, calls follow the shape of the dose curve; as a rule, active = well fitted curve in the direction sought with a large enough effect; inconclusive = small, poorly fitted or top-dose-only effect, or another doubt; inactive = no such curve, though single readings can be large; an effect the other way counts as inactive or inconclusive.

SMILES | Pf growth 48h | Pf growth 96h | AMA1-RON2 inh | HCV inhibitor | SARS PLpro yeast | NS1 function inh
COc1cccc(CN(C)C(=O)CSc2nc3ccccc3[nH]2)c1OC | i | i | i | i | i | i
O=C(O)CN1C(=O)/C(=C\c2cc(Br)ccc2OCc2ccc(Cl)cc2)SC1=S | i | 10.4µM | i | i | i | i
Cc1cc(Cl)ccc1OC(C)C(=O)Nc1ccc(S(=O)(=O)N2CCOCC2)cc1 (centres undefined) | nt | nt | i | 11µM | nt | nt
Cc1ccc[n+](CC(=O)c2ccc(Cl)cc2)c1 | i | 0.83µM | i | i | i | i
CCNc1nc(SCC(=O)Nc2ccc(Cl)c(Cl)c2)nc(N2CCOCC2)n1 | ? | i | i | ? | i | i
CCCn1c2c(c(=N)c3c1CCC3)CCC2 | 0.37µM | ? | i | ? | i | i
Cc1c(Cl)cccc1NC(=S)NCC(C)C | ? | 3.29µM | i | i | ? | i
Cc1cc2[nH]c(=O)c(=O)[nH]c2cc1S(=O)(=O)Nc1cccc(Cl)c1 | i | i | i | i | i | i
CCc1cccc(NC(=O)CCCn2c(=O)[nH]c3ccsc3c2=O)c1 | i | 2.9µM | i | i | i | i
O=C1CSC(c2ccc([N+](=O)[O-])cc2)N1CCN1CCCCC1 (centres undefined) | i | ? | i | i | i | nt
CCn1c(=O)c(=O)[nH]c2cc(C(=O)NC(C)c3ccc(S(N)(=O)=O)cc3)ccc21 (centres undefined) | ? | i | i | i | i | i
CCCn1c(=S)[nH]c2sc3c(c2c1=O)CCCC3 | i | i | i | i | i | i
O=C(NCc1ccccc1)C(c1ccc(C(F)(F)F)cc1)N1CCN(CCN2CCOCC2)CC1 (centres undefined) | nt | nt | i | nt | nt | nt
Cc1onc(-c2ccccc2)c1C(=O)Nc1cccc(S(=O)(=O)N2CCCCC2)c1 | nt | nt | i | i | i | nt
COc1cccc(CNC(=O)CN2C(=O)CSc3ccc(S(=O)(=O)N4CCCC4)cc32)c1 | ? | i | i | i | i | nt
CCOC(=O)CC(c1ccc([N+](=O)[O-])cc1)n1c(C)ccc1C (centres undefined) | ? | ? | i | ? | i | i
CC1(c2ccccc2)NC(=O)N(CC(=O)Nc2ccc3c(c2)CCC3)C1=O (centres undefined) | nt | nt | i | i | i | nt
O=C(CN1C(=O)NC2(CCCC2)C1=O)Nc1nc(-c2ccccc2)cs1 | i | i | i | ? | i | nt
Cn1c(SCC(=O)N2CCCCC2)nc2cccnc21 | i | 13.1µM | i | i | i | i
C=CCNC(=O)c1cc(-c2ccncc2)nc2c(C)cc(C)cc12 | ? | ? | i | ? | i | i
O=C(c1cc2ccccn2n1)N1CCN(c2cccc(C(F)(F)F)c2)CC1 | i | 9.3µM | i | i | i | i
C=CCn1c(=O)c2ccc(C(=O)NCc3ccccc3)cc2n(Cc2ccc(C)cc2)c1=O | i | 2.3µM | i | i[8.37 µM] | i | i
N=C(N)SCc1cccc(-c2nc3ccccc3c(=O)o2)c1 | nt | nt | nt | nt | nt | i
COc1ccc(CCNC(=O)c2cc3c(=O)n4ccccc4nc3n(C3CCCCC3)c2=N)cc1OC | ? | 10µM | i | i | i | i
Cc1ccc(Sc2ccc(NC(=O)CCN3C(=O)NC4(CCCC4)C3=O)cc2)c(C)c1 | ? | i | i | 4µM | i | nt
CCn1c(=O)c2cc(C(=O)NCC(OC)OC)sc2c2ccccc21 | i[0.00184 µM] | 1.47µM | i | ? | i | i
CCC(=O)N1CCc2cc(OC)c(OC)cc2C1COc1ccc(C(=O)OC)cc1 (centres undefined) | 10µM | ? | i | ? | i | i
O=c1[nH]n2c(=O)c3c([nH]c2c1N=Nc1cccc(C(F)(F)F)c1)CCCC3 | 13µM | ? | i | i | i | ?
